Laboratory results from ChEMBL document CHEMBL3988442, “University of Dundee, Small-Polar-MMV Screening Library” (2021).
In all, about 66,000 compounds went through this assay and about 960 (1.5%) showed an effect of 50% or more. The sample holds strong results, similar compounds and a random draw of the others, so the mix is not that of the screen.

Test system: Trypanosoma brucei
Experiment: Trypanosoma brucei 72 hour study
Assay type: functional, organism-based
Design: scale not given: in the data most compounds retested in dose-response had high values

Compound: Cc1nc(C2CCCN2C(=O)c2ccc3c(c2)nc(C)n3C)no1 (stereo not drawn)
- Percent Effect (10 µM): -28.6%
- Percent Effect (30.3 µM, […]): -7.833%

Compound: CS(=O)(=O)CC(=O)N1C[C@H]2CCC[C@@]2(COc2ccccn2)C1.O=C(O)C(F)(F)F
- Percent Effect (30.3 µM, […]): -20.95%

Compound: CC(C)Oc1ccc(C(=O)NCc2ccc3c(c2)CCCN3C)cn1
- Percent Effect (30.3 µM, […]): 9.808%

Compound: CN1CCCc2cc(CNC(=O)c3cc[n+]([O-])cc3)ccc21
- Percent Effect (30.3 µM, […]): 2.114%

Compound: COC(=O)c1cccc(C(=O)NCc2ccc3c(c2)CCCN3C)c1
- Percent Effect (30.3 µM, […]): 1.912%

Compound: CN1CCCc2cc(CNC(=O)c3ccc(-n4cnnc4)cc3)ccc21
- Percent Effect (30.3 µM, […]): 53.86%

Compound: COc1cc(C(=O)NCc2ccc3c(c2)CCCN3C)cc(OC)c1Br
- Percent Effect (30.3 µM, […]): 56.02%

Compound: CN1CCCc2cc(CNC(=O)c3ccncc3)ccc21
- Percent Effect (30 µM, 30.03 µM): 8.977%

Compound: CC(C)n1c(=O)c2ccccc2n(CCCN(C)C)c1=O.Cl
- Percent Effect (30 µM, 30.03 µM): 2.697%

Compound: COCC(=O)Nc1ccnn1-c1ccc(Cl)cc1
- Percent Effect (30.3 µM, […]): 12.6%

Compound: Cc1ncc2c(n1)C1(CCN(C(=O)C(C)C)CC1)OCC2.Cl
- Percent Effect (30.3 µM, […]): -4.848%

Compound: O=C(Cn1ccc2sccc2c1=O)NCc1ccccc1F
- Percent Effect (30 µM, 30.03 µM): 1.93%

Compound: Clc1cc(NCc2ccncc2)nc2[nH]ccc12
- Percent Effect (30 µM, 30.03 µM): -24.9%

Compound: COc1ccc(CCNC(=O)C2CCC(Cn3cnnn3)CC2)cc1 (stereo not drawn)
- Percent Effect (30 µM, 30.03 µM): 42.94%

Compound: COc1ccccc1CCNC(=O)C1CCC(Cn2cnnn2)CC1 (stereo not drawn)
- Percent Effect (30 µM, 30.03 µM): -33.08%

Compound: O=C(NCCc1ccccc1)C1CCC(Cn2cnnn2)CC1 (stereo not drawn)
- Percent Effect (30 µM, 30.03 µM): 56%

Compound: Cl.Clc1ccccc1CN1CCc2nc(C3CCNCC3)ncc2C1
- Percent Effect (30.3 µM, […]): 9.906%

Compound: O=C(NCCCOCC1CC1)Nc1ccc(-n2cncn2)c(F)c1
- Percent Effect (10 µM): -25.61%

Compound: Cn1cc(NC(=O)CNC(=O)N2CCN(c3ccc(Cl)cc3)CC2)cn1
- Percent Effect (30.3 µM, […]): 4.499%

Compound: CC(C)C(NC(=O)N1CCN(c2ccc(Cl)cc2)CC1)C(=O)NC1CC1 (stereo not drawn)
- Percent Effect (30 µM, 30.03 µM): 53.99%

Compound: CC(C)[C@H](NC(=O)N1CCN(c2ccc(Cl)cc2)CC1)C(=O)NC1CC1
- Percent Effect (30 µM, 30.03 µM): -23.38%

Compound: CC(=O)c1ccc(N2CCN(C(=O)NC(C)c3ccc(C)o3)CC2)cc1 (stereo not drawn)
- Percent Effect (30 µM, 30.03 µM): 19.85%

Compound: CC(C)NC(=O)C(C)NC(=O)N1CCN(c2ccc(Cl)cc2)CC1 (stereo not drawn)
- Percent Effect (30 µM, 30.03 µM): 51.3%

Compound: C[C@H](NC(=O)N1CCN(c2ccc(Cl)cc2)CC1)C(=O)N1CCSCC1
- Percent Effect (30 µM, 30.03 µM): -37.38%

Compound: CC(NC(=O)N1CCN(c2ccc(Cl)cc2)CC1)C(=O)N1CCSCC1 (stereo not drawn)
- Percent Effect (30 µM, 30.03 µM): 25.8%

Compound: CC(C)NC(=O)[C@@H](NC(=O)N1CCN(c2ccc(Cl)cc2)CC1)C(C)C
- Percent Effect (30 µM, 30.03 µM): 72.09%

Compound: CN(C(=O)NC1CC1)C1CCN(c2ccc(Cl)cc2)CC1
- Percent Effect (30 µM, 30.03 µM): -50.01%

Compound: CNS(=O)(=O)c1ccccc1N1CCN(C(=O)NC(C)C)CC1
- Percent Effect (30 µM, 30.03 µM): -6.64%

Compound: CC(C)NC(=O)[C@H](C)NC(=O)N1CCN(c2ccc(Cl)cc2)CC1
- Percent Effect (30 µM, 30.03 µM): 36.61%

Compound: CC(C)NC(=O)C(NC(=O)N1CCN(c2ccc(Cl)cc2)CC1)C(C)C (stereo not drawn)
- Percent Effect (30 µM, 30.03 µM): 55.67%

Compound: C/N=C1\c2cc3cc(OC)ccc3n2CCN1Cc1ccccc1.O=C(O)C(F)(F)F
- Percent Effect (30 µM, 30.03 µM): 28.46%

Compound: Cc1ccc(C2COCCN2C(=O)c2ccc(F)c(F)c2)o1 (stereo not drawn)
- Percent Effect (30 µM, 30.03 µM): 29.67%

Compound: O=C(NCc1ccc2c(c1)OCO2)c1ccc(N2CCCCCC2)nc1
- Percent Effect (30 µM, 30.03 µM): -3.476%

Compound: CCc1cc(N2C[C@H](C3CC3)[C@@H](N)C2)nc(N2CCOCC2)n1
- Percent Effect (30 µM, 30.03 µM): -22.85%

Compound: CN(C)C(=O)COC[C@]12COC[C@H]1CN(Cc1ccccc1)C2.O=C(O)C(F)(F)F
- Percent Effect (30.3 µM, […]): -79.79%

Compound: COC(=O)C1CN(Cc2ccn(-c3ccc(F)cc3)n2)CCO1 (stereo not drawn)
- Percent Effect (30 µM, 30.03 µM): -55.87%

Compound: CC(C)Nc1ccnc(N2Cc3cnc(C(C)(C)C)nc3C2)n1
- Percent Effect (30 µM, 30.03 µM): -43.35%

Compound: Cc1nc(CN2CCCC(N(C)CC3CCCC3)C2)no1 (stereo not drawn)
- Percent Effect (30.3 µM, […]): -21.28%

Compound: O=C(O)C(F)(F)F.O=C(O)C(F)(F)F.O=C(c1cccnc1)N1CCn2nnc(COc3ccccn3)c2C1
- Percent Effect (30 µM, 30.03 µM): 20.03%

Compound: COCCN1C2(CCN(Cc3nccs3)C2)c2ccccc2S1(=O)=O.O=C(O)C(F)(F)F (stereo not drawn)
- Percent Effect (30.3 µM, […]): -203.3%

Compound: O=C(Nc1ccncc1)NC1CCN(c2ccccc2OC(F)F)C1 (stereo not drawn)
- Percent Effect (30 µM, 30.03 µM): 57.33%

Compound: CC(C)n1ccnc1C1CCCN(c2ccnc3ccccc23)C1 (stereo not drawn)
- Percent Effect (30 µM, 30.03 µM): 44.45%

Compound: CCOCC1c2c(cnn2CC2CC2)CCN1Cc1nccs1.O=C(O)C(F)(F)F.O=C(O)C(F)(F)F (stereo not drawn)
- Percent Effect (30.3 µM, […]): -3.24%

Compound: CC(C)CCN1C[C@H]2C[C@H](C(=O)NCc3ccccc3)[C@@H](C1)O2.O=C(O)C(F)(F)F
- Percent Effect (30 µM, 30.03 µM): 29.18%

Compound: O=C(O)C(F)(F)F.O=C(c1cnccn1)N1CCCC2(CCN(Cc3ccsc3)CC2)C1
- Percent Effect (30.3 µM, […]): -8.407%

Compound: CN(C)S(=O)(=O)N1CCC2(COCc3cnc(NCC4CC4)nc32)C1 (stereo not drawn)
- Percent Effect (30 µM, 30.03 µM): -49.38%

Compound: CC(C)n1ccnc1C1CCCN(c2ccccn2)C1 (stereo not drawn)
- Percent Effect (30 µM, 30.03 µM): 54.17%
